PubChem BioAssay (NCATS)
Values joined by “and” are separate entries in the source; they are usually repeats but may differ in a detail not shown here. Identical values can stand only once. Records with an inconclusive call do not appear. Entries that show only a call come without a potency. A number with no mark means an inactive call. Active and inactive are the calls of the source. Calls come from the whole dose curve; as a rule, active = well fitted curve in the direction sought with a large enough effect; inconclusive = small, poorly fitted or top-dose-only effect, or another doubt; inactive = no such curve, though single readings can be large; an effect the other way counts as inactive or inconclusive.

Columns and labels:
[1] = molecular target: Cellular tumor antigen p53 (Homo sapiens) (UniProt P04637); test: Primary qHTS for small molecule compounds that upregulate eGFP-tagged delta133p53alpha (in N-terminal) cells. (AID 2060322); settings: NCI-H358 eGFP-delta133p53alpha fluorescence, 24 h; activation: stronger effect = higher value; note: nearly all actives have a fitted effect of over 75% in size; note: potency is the fitted concentration of half-maximal effect; for activation: series mostly up to about 56 µM
Cellular tumor antigen p53 (Homo sapiens), sequence (P04637 whole entry, looked up): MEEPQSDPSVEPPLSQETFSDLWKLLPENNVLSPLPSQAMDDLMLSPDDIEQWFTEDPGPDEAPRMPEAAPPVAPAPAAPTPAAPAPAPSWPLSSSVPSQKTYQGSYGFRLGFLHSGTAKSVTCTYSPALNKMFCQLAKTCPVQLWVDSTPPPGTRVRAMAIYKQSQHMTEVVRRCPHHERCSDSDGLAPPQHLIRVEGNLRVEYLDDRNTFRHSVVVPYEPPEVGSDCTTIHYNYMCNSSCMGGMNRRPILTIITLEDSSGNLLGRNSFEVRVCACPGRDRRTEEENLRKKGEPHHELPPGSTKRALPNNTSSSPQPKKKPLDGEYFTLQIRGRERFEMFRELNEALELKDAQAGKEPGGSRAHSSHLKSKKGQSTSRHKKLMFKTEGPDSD
Procedure, shortened: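 NCI-H358 cells pre-induced 24 h with 10 ng/ml doxycycline to express N-terminal eGFP-delta133p53alpha, then dosed 24 h at 37C without doxycycline; fixed, Hoechst-stained, GFP intensity by laser scanning cytometry, normalized to DMSO (0%) and 57.5 uM 5-azacytidine (100%).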

[2] = BET inhibitor-based combinations targeting novel dependencies in MECOM-rearranged (r) AML: SET-2 cell line (AID 2202231); settings: SET-2 AML cells viability, CellTiter-Glo luminescence, 48 h; viability: stronger effect = lower value, concentration not given here; note: nearly all actives have a fitted effect of over 35% in size; note: potency is the fitted concentration of half-maximal effect
Procedure, shortened: (§1)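 Here, 11-point titrations of each agent were applied to 500 seeded cells and incubated 48 hr; CellTiter-Glo signal, scaled against DMSO and empty wells, was integrated as AUC, then Z-scored within the individual line.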

[3] = BET inhibitor-based combinations targeting novel dependencies in MECOM-rearranged (r) AML: OCI-AML3 cell line (AID 2202232); settings: Potency: OCI-AML3 viability; note: nearly all actives have a fitted effect of over 35% in size; note: potency is the fitted concentration of half-maximal effect
Procedure, shortened: as §1

[4] = BET inhibitor-based combinations targeting novel dependencies in MECOM-rearranged (r) AML: MV-4-11 cell line (AID 2202233); note: nearly all actives have a fitted effect of over 45% in size; note: potency is the fitted concentration of half-maximal effect
Procedure, shortened: (§2)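 Normalized to DMSO and empty-well controls, the luminescence data from CellTiter-Glo after 48 hr drug exposure were fitted across 11 concentrations. Reported metrics are area under the dose-response curve and its Z-transformed form.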

[5] = BET inhibitor-based combinations targeting novel dependencies in MECOM-rearranged (r) AML: HNT-34 cell line (AID 2202234); note: nearly all actives have a fitted effect of over 35% in size; note: potency is the fitted concentration of half-maximal effect
Procedure, shortened: as §2

[6] = BET inhibitor-based combinations targeting novel dependencies in MECOM-rearranged (r) AML: UCSD-AML1 cell line (AID 2202235); note: nearly all actives have a fitted effect of over 40% in size; note: potency is the fitted concentration of half-maximal effect
Procedure, shortened: as §2

[7] = BET inhibitor-based combinations targeting novel dependencies in MECOM-rearranged (r) AML: AML-191 cell line (AID 2202236; note: nearly all actives have a fitted effect of over 35% in size; note: potency is the fitted concentration of half-maximal effect)
Procedure, shortened: as §1

[8] = BET inhibitor-based combinations targeting novel dependencies in MECOM-rearranged (r) AML: AML-194 cell line (AID 2202237; note: nearly all actives have a fitted effect of over 40% in size; note: potency is the fitted concentration of half-maximal effect)
Procedure, shortened: as §1

[9] = molecular target: Retinaldehyde dehydrogenase 3 (Homo sapiens) (UniProt P47895); test: qHTS for Inhibitors of the Aldehyde Dehydrogenase Family (ALDH1A3) Primary screen (AID 2061315)

| Structure (SMILES) | activation [1] | viability [2] | Potency [3] | Potency [4] | Potency [5] | Potency [6] | Potency [7] | Potency [8] | Potency [2] | Potency [9] | Potency [1] |
| --- | --- | --- | --- | --- | --- | --- | --- | --- | --- | --- | --- |
| CCN1CCN(C(=O)N[C@@H](C(=O)N[C@@H]2C(=O)N3C(C(=O)O)=C(CSc4nnnn4C)CS[C@H]23)c2ccc(O)cc2)C(=O)C1=O | -7.34% | 99.4% | inactive | inactive | inactive | inactive | inactive | inactive | – | – | – |
| CCOc1cc(N2CCC(O)CC2)ccc1Nc1ncc2c(n1)N(C)c1ccccc1C(=O)N2C | 72.4% | – | 3.32 µM (active) | 2.95 µM (active) | 14.8 µM (active) | 8.33 µM (active) | – | – | 14.8 µM (active) | – | – |
| COc1ccc(-c2nc3ccc(C4=NNC(=O)CC4C)cc3[nH]2)cc1 (stereo not drawn) | 15.8% | – | 18.6 µM (active) | 11.8 µM (active) | 8.33 µM (active) | 11.8 µM (active) | – | – | – | inactive | – |
| C[C@]12CC[C@@H]3c4ccc(O)cc4CC[C@H]3[C@H]1[C@@H](O)[C@@H](O)[C@H]2O | 9.46% | 104% | inactive | inactive | inactive | inactive | inactive | inactive | – | – | – |
| Cc1cc(Nc2nc(N[C@@H](C)c3ccc(F)cc3)c(C#N)cc2F)n[nH]1 | – | – | 0.525 µM (active) | 0.662 µM (active) | – | 0.525 µM (active) | 0.105 µM (active) | 0.166 µM (active) | – | inactive | 16.9 µM (active) |
| O=C1CCCC(=O)C1C(=O)c1ccc(C(F)(F)F)cc1[N+](=O)[O-] | 24.5% | 111% | inactive | inactive | inactive | inactive | inactive | inactive | – | – | – |
| C[C@@H]1CN(CC(=O)N2CC(C)(C)c3ncc(Cc4ccc(F)cc4)cc32)[C@@H](CN2CCOC[C@H]2C)CN1 | -14.4% | 86.9% | – | – | – | – | – | – | – | – | – |
| CCCCC(CC)COC(=O)C(C#N)=C(c1ccccc1)c1ccccc1 (stereo not drawn) | -10.7% and -6.01% | 108% | inactive | inactive | inactive | inactive | inactive | inactive | – | – | – |
| CN(C)S(=O)(=O)c1ccc2c(c1)C(=Cc1cc3c([nH]1)CCCC3)C(=O)N2 | – | 101% | 5.9 µM (active) | 2.09 µM (active) | – | – | – | – | – | – | 1.37 µM (active) |
| CN1C(C(=O)Nc2ccccn2)=C(O)c2sc(Cl)cc2S1(=O)=O | -22.9% | 103% | inactive | inactive | inactive | inactive | inactive | inactive | – | – | – |
| CN1CC(=O)NC1=NC(=O)Nc1cccc(Cl)c1 | -20.6% | 111% | inactive | inactive | inactive | inactive | inactive | inactive | – | – | – |
| O=C1[C@H](Cc2ccc(O)cc2)N2C(=O)CCN(C(=O)NCc3ccccc3)[C@H]2CN1Cc1cccc2ccccc12 | 18.1% | – | 9.34 µM (active) | 9.34 µM (active) | 5.25 µM (active) | – | – | – | 11.8 µM (active) | – | – |
| O=C(O)c1cc(=O)[nH]c(=O)[nH]1 | 15.1% and 14.7% | 111% | inactive | inactive | inactive | inactive | inactive | inactive | – | – | – |
| C[C@H](NC(=O)Cc1cc(F)cc(F)c1)C(=O)N[C@H](C(=O)OC(C)(C)C)c1ccccc1 | 11.5% | 118% | inactive | inactive | inactive | inactive | inactive | inactive | – | – | – |
| C=C(C)[C@@H]1CC[C@]2(C(=O)O)CC[C@]3(C)[C@H](CC[C@@H]4[C@@]5(C)CC[C@H](O)C(C)(C)[C@@H]5CC[C@]43C)[C@@H]12 | 7.46% | 115% | inactive | inactive | inactive | inactive | inactive | – | – | – | – |
| C[C@H]1COC2=C1C(=O)C(=O)c1c2ccc2c1CCCC2(C)C | -1.94% | – | 20.9 µM (active) | 13.2 µM (active) | – | – | – | – | 20.9 µM (active) | – | – |
| CC(Oc1ccc(O)cc1)(P(=O)(O)O)P(=O)(O)O | -17.7% | 109% | inactive | inactive | inactive | inactive | inactive | inactive | – | – | – |
